Source: PubChem (Fisher Drug Discovery Resource Center)
The list is not random: actives were taken first. Their share in the collection is about 0.24%.
mcGAS inh: inhibitors of mouse cGAS; Q8C6L5; recombinant cGAS, Kinase-Glo ATP depletion luminescence; inhibition, % at 12.5 µM; hit rate 0.15% among 160,000;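 also: 0% = negative control wells and 100% = reference inhibitor with no enzyme activity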
NPYLR7 ag: mosquito NPYLR7 agonism | HEK293T NPYLR7/Galpha15, GCaMP6s calcium fluorescence | activation, % at 10 µM | hit rate 0.15% among 270,000 | AID 1259423; in the data active = activation above about 40%;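 also: 0% = vehicle and 100% = reference agonist at the receptor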
hcGAS inh: blocks human cGAS activity | Q8N884 | recombinant h-cGAS, ATP depletion, Kinase-Glo luminescence | inhibition, % at 12.5 µM | hit rate 0.081% among 290,000 | AID 1259398;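 also: 0% = vehicle reaction and 100% = reaction without DNA for no activity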
Target sequence (Q8N884 whole entry, looked up): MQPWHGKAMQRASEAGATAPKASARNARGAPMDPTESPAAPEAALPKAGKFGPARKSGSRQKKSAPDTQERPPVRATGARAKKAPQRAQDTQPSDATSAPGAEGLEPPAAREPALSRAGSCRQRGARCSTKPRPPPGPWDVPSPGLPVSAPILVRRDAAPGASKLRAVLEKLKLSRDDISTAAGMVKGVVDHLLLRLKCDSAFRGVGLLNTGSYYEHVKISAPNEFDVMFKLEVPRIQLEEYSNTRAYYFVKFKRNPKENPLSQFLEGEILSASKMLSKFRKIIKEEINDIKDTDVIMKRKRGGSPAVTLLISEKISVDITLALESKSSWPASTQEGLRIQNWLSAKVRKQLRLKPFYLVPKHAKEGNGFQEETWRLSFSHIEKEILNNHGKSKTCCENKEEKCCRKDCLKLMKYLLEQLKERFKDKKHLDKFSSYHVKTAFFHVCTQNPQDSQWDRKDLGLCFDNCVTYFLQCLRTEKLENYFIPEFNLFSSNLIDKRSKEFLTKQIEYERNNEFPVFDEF
An asterisk follows results filed as active; / = not tested or not shown; ! = not active in a repeat. Rule as the data show it, unless noted: active = inhibition above about 40%; inactive = the rest.

SMILES | mcGAS inh | NPYLR7 ag | hcGAS inh
Oc1[nH]c(=S)sc1C=Nc1ccccc1 | 57* | -1 | 7
COc1ccc(C(=O)N=c2sccn2Cc2cccc(C(=O)NC3CC3)c2)cc1OC | / | 3 | -16
Cc1ccccc1C(=O)N1C(C(=O)N2CCCC2)COC12CCN(C(=O)C1CC1)CC2 (centres undefined) | -4 | 5 | -3
CN(C)Cc1ccc2ccc3cccc4ccc1c2c34 | / | 1 | 84*
Cc1cc(O)c(CN2CCCC2)c2c1C(=O)/C(=C/c1cc3ccccc3o1)O2 | -2 | 57* | -3
CC(NS(=O)(=O)c1cccs1)C(=O)NCCc1cccc(Cl)c1 (centres undefined) | / | 2 | -6
CC(C)C1CN(S(=O)(=O)N(C)C)CCCN1Cc1ccc(F)cc1 (centres undefined) | -12 | 2 | -3
C#CCN(CC=C)Cc1cn[nH]c1-c1cc(OC)c(OC)c(OC)c1 | / | 9 | -12
COc1ccc(-c2csc(NC(=O)CN3CC(C)CC(C)C3)n2)c(OC)c1 (centres undefined) | / | 10 | -7
N#CC(C(=O)/C=C/c1nccs1)C(=O)Nc1cccc(Cl)c1Cl (centres undefined) | / | -1 | 46*
CC(C)(C)c1ccc(C(=O)Nc2cc(C(=O)NCc3cccs3)ccc2N2CC3CC(C2)c2cccc(=O)n2C3)cc1 (centres undefined) | / | -4 | 2
O=C(O)C1C2CC3C1C(=O)Oc1ccccc1C1c4sc(=O)[nH]c4SC2C13 (centres undefined) | 14 | 15 | -4
CCOC(=O)c1cc(-c2cccc(NC(=O)c3cc(Cl)cnc3Cl)c2)n(-c2ccccc2C)n1 | -9 | 14 | -6
Nc1ccc(-c2ccn[nH]2)cc1 | / | 1 | -6
CCC(=O)C(C#N)c1nnc(-c2ccccc2)s1 (centres undefined) | / | 8 | 56*
O=c1oc2c(CN3CCN(CCO)CC3)c(O)ccc2cc1-c1ccc(Cl)cc1 | -7 | 7 | -8
Cc1ccc(/C=C2N=C(/C=C\c3cccc([N+](=O)[O-])c3)OC/2=O)o1 | -3 | 4 | -8
CNC(=O)c1ccccc1NC(=O)c1ccc(C)cc1C | / | 0 | -7
COc1ccc(CCNC(=O)c2c(C)noc2-c2ccco2)cn1 | -3 | -11 | -3
CC(C)NCC(O)c1ccc(O)c(O)c1 (centres undefined) | -4 | 15 | -1
CC(C)C(CNc1ccc2nccn2n1)N1CCOCC1 (centres undefined) | / | -3 | 1
O=C(CC1NC(=O)c2ccccc21)NCc1ccc2c(c1)CCCO2 (centres undefined) | -11 | 5 | -3
CCOC(=O)c1ccc(N=c2oc3cc(O)ccc3cc2-c2nc3ccccc3[nH]2)cc1 | -6 | 120* | -3
CC(C)N1CCc2c(sc(NC(=O)c3ccc([N+](=O)[O-])o3)c2-c2nc3ccccc3s2)C1 | -6 | -3 | -3
COc1ccc(/C=C2\Oc3cc(OCC(N)=O)ccc3C2=O)cc1 | / | 3 | -1
SMILES | mcGAS inh | NPYLR7 ag | hcGAS inh
COCCN(Cc1ccc(C(C)(C)C)cc1)Cc1cccn1Cc1cccc(C)c1 | -3 | 17 | 1
c1ccc(C2=Nc3ncnn3C(c3ccccc3)C2)cc1 (centres undefined) | 1 | 1 | 5
O=[N+]([O-])c1ccccc1-n1nc2c3nonc3ccc2[n+]1[O-] | -6 | 1 | -5
O=C(O)c1ccccc1C(=O)N1CCC2(CC1)OCc1cc(-c3ccc(C(F)(F)F)cc3)ccc1O2 | -4 | 8 | -3
CCOC(=O)C1CCCN(CC(=O)N2N=C(c3ccccc3Cl)CC2c2ccc(Cl)cc2)C1 (centres undefined) | 0 | 42* | 2
N#CC(C#N)=CC(=N)C(C#N)c1cc(O)c(O)c(O)c1 (centres undefined) | 51* | 7 | 12
Cc1nn(Cc2cccc(C(=O)N[C@H](C)C(C)(C)C)c2)c(C)c1Br | / | 6 | -10
CCOC(=O)N1CCc2c(sc(NC(=O)C(C)C)c2-c2nc3ccccc3s2)C1 | / | 5 | -4
CCOC(=O)Cc1cnc(C)[nH]c1=O | -2 | 4 | -3
O=C(c1cccs1)c1cccs1 | / | -1 | -9
C=C(C)CN(CC)C(=O)c1ccccc1Cn1cccn1 | / | 13 | -11
CCOC(=O)c1c(C)nc2nc(-c3ccncc3)nn2c1C | -2 | -14 | -5
O=C(CN1CCCOC1=O)Nc1ccc(F)cc1-c1ccc(F)cc1 | -8 | 7 | -8
N=C(N)c1ccc(OCCCCCOc2ccc(C(=N)N)cc2)cc1 | / | 66*! | 4
c1ccc(C2=Nc3ncnn3C(c3cccc4ccccc34)C2)cc1 (centres undefined) | / | 2 | -1
Cc1ccc(N2CCC(Cc3nn(C)c(=O)n3-c3ccccc3)CC2)nn1 | / | 3 | -4
CNN=Cc1cc(Br)cc(Br)c1O | 13 | 25 | 11
Cc1cc(-c2ccccc2)cc2c3ccccc3c3ccccc3[n+]12 | 27 | -6 | 41*
Cc1cc2c(cc1C)NC(CC(=O)NC(C)C)C(=O)N2 (centres undefined) | / | 2 | -5
NC(=O)CN1c2cccc3cccc(c23)S1(=O)=O | / | 106* | 4
Cc1cnc(C(=O)OCC(=O)C(C#N)c2nc(C)cs2)cn1 (centres undefined) | / | 1 | -7
COc1cc(C=C2COc3ccccc3C2=O)ccc1OCc1ccccc1 | 12 | -4 | -5
CC(=NNc1ncnc2sc(C)c(C)c12)c1ccccn1 | / | 59* | 45*
CCOC(=O)c1sc(NC(=O)CSc2nnc3ccccn23)c(C(=O)OCC)c1C | -3 | -2 | -6
Cc1c(C(=O)O)cnc2c([N+](=O)[O-])cnn12 | 15 | -12 | 41*
SMILES | mcGAS inh | NPYLR7 ag | hcGAS inh
COc1ccc(OC)c(CCNc2nc3cnc(-c4ccc5c(c4)OCO5)cc3n2C)c1 | 15 | 71* | -7
COc1ccc(CCNC(=O)c2ccccc2N2CCC(NC(=O)c3ccco3)CC2)cc1OC | 78* | -5 | -3
O=C(CN1CCC2(CC1)c1ccccc1CC2O)N1CCOc2ccccc21 (centres undefined) | -8 | 3 | -4
COc1cc(NC(=O)N2CC(=O)N3CCc4c(F)cccc4C3C2)cc(OC)c1OC (centres undefined) | -8 | 43* | -7
NS(=O)(=O)c1ccc(NN=Cc2ccc3c(c2)OCO3)cc1 | / | 1 | -9
COc1ccc(S(=O)(=O)NC(C)c2ccncc2)cc1F (centres undefined) | / | 2 | -15
Cc1ccccc1-n1c(SCc2cccc(F)c2)nnc1-c1ccc(F)cc1 | -4 | / | -4
COc1ccc2nc3cc(Cl)ccc3c(Nc3cc(CN4CCCC4)c(O)c(CN4CCCC4)c3)c2n1 | / | 3 | 45*
CCOCCCN1COc2ccc3c(c2C1)O/C(=C\c1ccc(OC)cc1)C3=O | -8 | 42 | -6
NS(=O)(=O)c1ccc2[nH]c(=O)c3n[nH]c(=O)n3c2c1 | / | 11 | 4
Cc1ccc(C)c(C2C(C#N)C(=N)SC(=N)C2C#N)c1 (centres undefined) | / | 120* | -3
O=c1[nH]c2c(Cl)c(Cl)c(Cl)cc2o1 | 82* | -6 | 49*
Cc1cc(NC(=O)c2ccc(-c3ccccc3)cc2)n(-c2nc(C)c(C)c(=O)[nH]2)n1 | 0 | -4 | -2
CCN1CCc2c(sc(NC(=O)c3ccc(C(C)=O)cc3)c2-c2nc3ccccc3s2)C1 | 2 | 20 | 7
CCN(CC(O)COCC(C)C)CC1CC(c2ccc(OC)cc2)=NO1 (centres undefined) | 0 | -4 | -2
O=C1/C(=C/c2ccco2)Oc2c1ccc(O)c2CN1CCN(CCO)CC1 | -9 | 56 | -1
Cc1cc(O)c(CN2CCN(CCO)CC2)c2c1C(=O)/C(=C/c1cc3ccccc3o1)O2 | -6 | 80* | -4
N#Cc1c(SCc2ccccc2C(F)(F)F)sc2c(=O)[nH]c(=O)[nH]c12 | 7 | -3 | 8
